Measured values: ChEMBL document CHEMBL1157539, “Thousands of chemical starting points for antimalarial lead identification” (Nature, 2010)
Whole data set: some 13,000 compounds, median “IFI” near 4, cut for the highest 2% near 17. The list comes from a sample in which the highest values are over-represented; it also holds similar structures and randomly drawn compounds.

Experiment: GSK_TCMDC: Inhibition Frequency Index (IFI). The number of non-kinase HTS assays where a compound showed > 50 % inhibition, expressed as a percentage of the number of such assays in which the compound was tested
Type: functional

Compound	IFI [%]
CN(C)CC(=O)Nc1ccc(-c2ccc3ccnc(N)c3c2)cc1	7.95
N#Cc1cccc(Nc2nccc(NCC(O)c3cccc(C(F)(F)F)c3)n2)c1 (centres undefined)	10.4
Oc1ccc(CCCNc2nc(NCc3cccc4ccccc34)nc(N3CCNCC3)n2)cc1	7.69
COc1cc2nc(NCCc3cccc(Cl)c3)nc(NCc3ccccc3)c2cc1OC	17.1
O=C(c1cc(-c2cccs2)n[nH]1)N1CCN(S(=O)(=O)c2ccc(Br)cc2)CC1	0
COc1ccc(-c2nccc(NC(=N)NCc3ccccc3)n2)cc1	10.7
CCn1c(-c2nonc2N)nc2c(Cl)ncc(O[C@H](CCN)c3ccccc3F)c21	23.1
Cc1nc(C)c(-c2ccc(S(=O)(=O)c3ccc(Cl)cc3)cc2)c(O)c1Cl	0.78
CCn1c(-c2nonc2N)nc2c(-c3cccc(NC(=O)Nc4cccc(C(F)(F)F)c4)c3)ncc(OCCCN)c21	14.6
NC(=O)c1ccc(C(=O)Nc2cccc(-c3ccc(-c4nc5cc(C(F)(F)F)ccc5[nH]4)cc3)c2)cc1	2.59
CCOC(=O)c1cc2c(CCN3C(=O)c4ccccc4C3=O)cn(C)c2cc1-c1ccncc1	30.4
Cc1cc(NCCC(=O)NCCOc2ccccc2)nc(NCCOc2ccccc2)n1	4.88
CNCc1cccc2nc(-c3ccc(Cc4cc(Cl)ccc4OCC(C)C)o3)[nH]c12	16.7
OC(CNc1ccnc(Nc2cccc(Cl)c2)n1)c1ccccc1C(F)(F)F (centres undefined)	20.4
CCc1c(CCNCCCCCCNCCc2ccc(OC)c(OC)c2CC)ccc(OC)c1OC	6.47
Cc1c(-c2cccc(C(C)(C)NCCCN3CCCCC3)c2)cnc(N)c1C	0.74
O=[N+]([O-])c1cnc(Nc2ccccc2O)nc1Nc1ccccc1O	19.2
CC1(C)N=C(N)N=C(Nc2ccc(Cl)cc2)N1	0.76
OC(CNc1ccnc(Nc2cccc(CCN3CCOCC3)c2)n1)c1ccccc1 (centres undefined)	9.28
O=C(Cc1ccccc1)NC(c1ccco1)c1cc(Cl)c2cccnc2c1O (centres undefined)	8

Compound	IFI [%]
COc1c(C2CCN(CCCCNC(=O)c3ccc(-c4ccc(Cl)cc4)c(O)c3)CC2)ccc2c1CCCC2	9.09
COc1ccccc1-c1ccc(C(=O)NCC2CCCN(Cc3cccc(C(F)(F)F)c3)C2)s1 (centres undefined)	3.7
COc1c(OC)c(OC)c2ccccc2c1CCNCCCCNCCc1c(OC)c(OC)c(OC)c2ccccc12	18.3
Cc1cc(N[C@@H](Cc2ccccc2)C(=O)NCc2cccc(F)c2)nc(NCC2CCCCC2)n1	27.9
Fc1ccc2[nH]c(-c3cccc(-c4cccc(CN5CCN(c6ccncc6)CC5)c4)c3)nc2c1	13.6
CN/C(=N\O)NCCN(C)C	1.43
COc1ccc2nc3cc(Cl)ccc3c(Nc3ccc(O)c(CNC(C)C)c3)c2c1	7.64
Cc1cccc(C(O)CNc2ccnc(Nc3cccc(-c4csc(C)n4)c3)n2)c1 (centres undefined)	13.6
Cc1sc(NC(=O)c2ccc([N+](=O)[O-])cc2Cl)c(C(N)=O)c1C	0.75
FC(F)(F)c1ccc2[nH]c(-c3ccc(-c4cccc(CNCC5CCCO5)c4)s3)nc2c1 (centres undefined)	7.92
Fc1ccccc1C=NNc1ccnc2cc(Cl)ccc12	1.48
CC(Cc1ccc(OCCN2CCN(c3cccc(Cl)c3)CC2)cc1)NCC(O)c1cccc(Cl)c1 (centres undefined)	16.4
Cc1cc(N2CCCC2)nc(Nc2ccc(NC(=O)Nc3ccccc3)cc2)n1	16.2
Cc1[nH]c(C)c(-c2ccc(-c3ccccc3C(F)(F)F)nc2)c(=O)c1Br	0.92
CNCCNCc1cccc(-c2ccc(-c3nc4cc(C(F)(F)F)ccc4[nH]3)s2)c1	8
C=CCn1ccc2c3c(N)nc(N)nc3ccc21	6.4
O=C(Nc1ccc(F)cc1)c1cnc(N2CCN(c3ccncc3)CC2)c(Cl)c1	8.51
N=C(N)Nc1nccc(NCc2ccccc2)n1	5.3
O=C(NC1CCN(Cc2ccc3c(c2)OCCO3)CC1)c1ccc(-c2cccc(Cl)c2)s1	15.2
CCN(CC)CCCNC(=O)/C(=C/C=C/c1cc2cc(Cl)c(Cl)cc2[nH]1)OC	8.46

Compound	IFI [%]
Cc1[nH]cnc1CSCCN/C(=N\C#N)NCCCCCCCCN/C(=N/C#N)NCCSCc1nc[nH]c1C	1.49
C[C@H](Cc1ccc(CCc2ccc(C[C@@H](C)NC[C@H](O)c3cccc(Cl)c3)cc2)cc1)NC[C@H](O)c1cccc(Cl)c1	21.6
Cc1nnsc1C(=O)Nc1cccc(-c2cccc(-c3nc4cc(F)ccc4[nH]3)c2)c1	6.42
C=CCN(C(=O)c1ccc(Cl)c([N+](=O)[O-])c1)c1nc(-c2ccccc2)cs1	3.39
CCCC(C(=O)OCCNC)(c1ccccc1)c1ccccc1	3.6
CC(C)N1CCC(N(Cc2ccc(-c3ccc(Cl)cc3)cc2)C(=O)Cn2c(CCc3cccc(F)c3F)nc(=O)c3ccccc32)CC1	7.8
Oc1ccc(CCNc2nc(NCCCOc3cccc(CN4CCCCC4)c3Cl)nc(N3CCNCC3)n2)cc1	4.69
Cc1cc(SC(C)(C)C)cc2c(Cl)c(C(N)=O)cnc12	32.5
COc1cc(Cc2cnc(N)nc2N)cc(CC(C)O)c1O (centres undefined)	0
Cc1cc2nc(N/C(N)=N/C(=O)NC3CCCCC3)nc(C)c2cc1C	9.38
CC(C)C(=O)NC(c1ccc(N(C)C)cc1)c1cc(Cl)c2cccnc2c1O (centres undefined)	5.38
Cc1cc(N[C@@H](CC(C)C)C(=O)NCc2cccc(F)c2)nc(NCCc2ccccc2)n1	17.1
Cc1cccc2nc(-c3ccc(-c4ccc(CN5CC(C)OC(C)C5)cc4)cc3)[nH]c12 (centres undefined)	6.94
CCCN1CCN(c2cc(S(=O)(=O)Nc3ccc(C(=O)NCc4cccc(C(F)(F)F)c4)cc3)ccc2OC)CC1	24.1
c1cc(CN2CCC(CCN3CCCCC3)CC2)cc(-c2cccc(-c3nc4ccccc4[nH]3)c2)c1	5.56
CC(CN1CCN(C)CC1)C(=O)Nc1ccc(-c2cccc(-c3nc4ccccc4[nH]3)c2)cc1 (centres undefined)	4.59
Cc1cc(N[C@@H](Cc2ccccc2)C(=O)NC2CCCC2)nc(NCC2CCCCC2)n1	26.2
OC1=C2C(=Nc3ccccc3SC2c2cccs2)c2ccccc21 (centres undefined)	3.5
CC(CN(C)C)C(=O)Nc1cccc(-c2cccc(-c3nc4ccccc4[nH]3)c2)c1 (centres undefined)	5.41
